Results published in ChEMBL document CHEMBL3988442, “University of Dundee, Small-Polar-MMV Screening Library” (2021).
For some assays here: Measured potencies and affinities stand elsewhere.

Key:
Set-up in all cases: scale not given: direction of the effect not stated beside the values
[1] = molecular target: Protein translocase subunit SecA (Escherichia coli (strain K12)) (UniProt P10408); experiment: Assay to Identify E. coli SecA ATPase Inhibitors; format: functional; conditions: 30 µM
[2] = molecular target: T1, Ubiquitin-activating enzyme e1, putative (Leishmania donovani (strain BPK282A1)) (UniProt E9BSI1); experiment: Leishmania donovani Ubiquitin Activating Enzyme (LdE1); format: functional; conditions: 30 µM
T1 sequence (whole entry): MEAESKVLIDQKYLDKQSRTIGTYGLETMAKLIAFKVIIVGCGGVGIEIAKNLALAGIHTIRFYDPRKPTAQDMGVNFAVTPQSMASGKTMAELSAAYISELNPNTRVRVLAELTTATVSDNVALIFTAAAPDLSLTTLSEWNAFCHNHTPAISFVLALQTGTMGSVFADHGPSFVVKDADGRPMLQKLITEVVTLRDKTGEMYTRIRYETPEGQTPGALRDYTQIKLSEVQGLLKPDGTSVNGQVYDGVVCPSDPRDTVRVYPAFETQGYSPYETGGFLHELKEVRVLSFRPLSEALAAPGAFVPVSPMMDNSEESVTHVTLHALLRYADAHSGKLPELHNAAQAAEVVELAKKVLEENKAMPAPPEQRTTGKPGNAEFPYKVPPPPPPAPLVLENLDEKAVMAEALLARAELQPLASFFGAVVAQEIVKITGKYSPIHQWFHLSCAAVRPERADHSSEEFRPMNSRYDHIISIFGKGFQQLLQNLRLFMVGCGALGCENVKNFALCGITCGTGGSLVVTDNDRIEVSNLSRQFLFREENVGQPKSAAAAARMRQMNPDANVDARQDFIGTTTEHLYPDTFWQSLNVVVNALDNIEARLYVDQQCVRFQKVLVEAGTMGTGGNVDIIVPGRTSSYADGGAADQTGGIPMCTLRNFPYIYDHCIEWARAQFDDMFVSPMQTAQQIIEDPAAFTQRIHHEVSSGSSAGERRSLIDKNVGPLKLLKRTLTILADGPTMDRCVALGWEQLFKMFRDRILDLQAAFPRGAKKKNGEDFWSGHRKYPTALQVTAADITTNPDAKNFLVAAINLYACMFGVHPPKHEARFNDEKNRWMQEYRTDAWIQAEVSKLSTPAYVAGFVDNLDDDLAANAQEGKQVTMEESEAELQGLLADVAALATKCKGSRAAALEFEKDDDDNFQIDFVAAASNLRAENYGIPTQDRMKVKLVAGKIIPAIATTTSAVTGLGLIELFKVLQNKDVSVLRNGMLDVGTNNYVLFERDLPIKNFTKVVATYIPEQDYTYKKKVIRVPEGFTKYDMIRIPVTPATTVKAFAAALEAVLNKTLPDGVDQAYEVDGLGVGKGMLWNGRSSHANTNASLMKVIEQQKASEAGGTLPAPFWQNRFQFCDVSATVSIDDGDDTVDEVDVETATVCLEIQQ

[3] = molecular target: AMP-activated protein kinase, AMPK (Homo sapiens) (UniProt P54646+O43741+P54619+Q9UGJ0+Q9Y478+Q13131+Q9UGI9); experiment: AMP-dependent Kinase enzyme assay. An in vitro enzyme assay that detects ADP turnover that is directly proportional to AMPK activity. This uses naive AMPK that is activated during the assay with MK-8722; format: functional; conditions: 30 µM
[4] = molecular target: Sialic acid-binding Ig-like lectin 9 (Homo sapiens) (UniProt Q9Y336); experiment: Hs-Siglec9 ALPHAscreen SOP 20170721; conditions: 10 µM
[5] = system: Trypanosoma cruzi; experiment: Trypanosoma cruzi phosphomannomutase and mannose-1-phosphate guanylyltransferase assay; format: functional; conditions: 10 µM
[6] = molecular target: T2, Arginase-2, mitochondrial (Homo sapiens) (UniProt P78540); experiment: in vitro enzyme assay to detect the production of urea directly proportional to the activity of Arginase II; format: functional; conditions: 33.3 µM; further: in the data most compounds retested in dose-response had high values
T2 sequence (whole entry): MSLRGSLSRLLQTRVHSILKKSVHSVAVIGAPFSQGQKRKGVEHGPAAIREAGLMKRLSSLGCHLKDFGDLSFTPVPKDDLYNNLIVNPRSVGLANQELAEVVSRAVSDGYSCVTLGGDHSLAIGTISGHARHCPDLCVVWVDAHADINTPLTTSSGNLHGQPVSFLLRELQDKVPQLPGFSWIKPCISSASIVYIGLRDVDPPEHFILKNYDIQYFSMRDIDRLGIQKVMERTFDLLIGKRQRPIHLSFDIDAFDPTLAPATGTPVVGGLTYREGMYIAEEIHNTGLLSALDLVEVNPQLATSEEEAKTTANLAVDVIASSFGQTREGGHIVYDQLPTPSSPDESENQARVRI

[7] = molecular target: T3, Proteasome subunit beta (Trypanosoma cruzi) (UniProt O96673); experiment: Trypanosoma cruzi proteasome chymotrypsin-like activity (TcProtChymo) assay.; further: in the data most compounds retested in dose-response had high values; format: functional; conditions: 9.37 µM
T3 sequence (whole entry): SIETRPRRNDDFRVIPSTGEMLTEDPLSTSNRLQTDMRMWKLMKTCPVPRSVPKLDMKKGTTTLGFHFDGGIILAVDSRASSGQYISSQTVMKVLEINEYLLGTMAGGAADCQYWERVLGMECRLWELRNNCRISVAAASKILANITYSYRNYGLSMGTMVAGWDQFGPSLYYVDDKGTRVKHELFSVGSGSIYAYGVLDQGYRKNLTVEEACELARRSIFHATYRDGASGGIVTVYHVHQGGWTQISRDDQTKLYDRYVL

[8] = species on record: Homo sapiens; experiment: To identify inhibition of the IFN signalling (Jak-Stat) pathway via expression of an eGFP reporter gene under the control of an IFN-stimulated response element (ISRE) containing MxA promoter.; format: functional; conditions: 30 µM
[9] = molecular target: T4, Tyrosyl-tRNA synthetase, putative (Trypanosoma cruzi (strain CL Brener)) (UniProt Q4DSP6); experiment: Trypanosoma cruzi tyrosyl tRNA synthetase (TcYRS) _High Tyrosine SOP; format: functional; conditions: 30 µM; further: in the data most compounds retested in dose-response had high values
T4 sequence (whole entry): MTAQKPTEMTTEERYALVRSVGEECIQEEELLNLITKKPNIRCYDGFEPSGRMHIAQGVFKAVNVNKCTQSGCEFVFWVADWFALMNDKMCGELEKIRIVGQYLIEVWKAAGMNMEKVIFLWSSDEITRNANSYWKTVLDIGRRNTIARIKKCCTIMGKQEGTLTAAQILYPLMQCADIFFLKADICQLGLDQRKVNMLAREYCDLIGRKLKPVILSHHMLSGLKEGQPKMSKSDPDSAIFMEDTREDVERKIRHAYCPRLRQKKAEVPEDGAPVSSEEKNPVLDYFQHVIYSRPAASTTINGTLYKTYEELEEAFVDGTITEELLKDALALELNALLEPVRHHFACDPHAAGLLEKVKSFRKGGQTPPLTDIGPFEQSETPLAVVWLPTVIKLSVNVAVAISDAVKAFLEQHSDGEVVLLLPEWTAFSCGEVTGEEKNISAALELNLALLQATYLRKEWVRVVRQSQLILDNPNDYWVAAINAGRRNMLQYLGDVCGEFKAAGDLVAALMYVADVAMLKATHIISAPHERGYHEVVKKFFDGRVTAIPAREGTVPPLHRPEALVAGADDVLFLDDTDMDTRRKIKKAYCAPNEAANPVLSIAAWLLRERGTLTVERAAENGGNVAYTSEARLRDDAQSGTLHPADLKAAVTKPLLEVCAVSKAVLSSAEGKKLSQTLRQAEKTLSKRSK

[10] = molecular target: T4, Tyrosyl-tRNA synthetase, putative (Trypanosoma cruzi (strain CL Brener)); experiment: Trypanosoma cruzi tyrosyl tRNA synthetase (TcYRS) SOP; format: functional; conditions: 30 µM
[11] = molecular target: Chromo domain-containing protein 1 (Saccharomyces cerevisiae (strain ATCC 204508 / S288c) (Baker's yeast)) (UniProt P32657); experiment: ScCHD-1 Enzyme Inhibition Assay; format: functional; conditions: 30 µM; further: in the data most compounds retested in dose-response had high values
Chromo domain-containing protein 1 (Saccharomyces cerevisiae (strain ATCC 204508 / S288c) (Baker's yeast)), sequence (P32657 whole entry, the tested form may be a part): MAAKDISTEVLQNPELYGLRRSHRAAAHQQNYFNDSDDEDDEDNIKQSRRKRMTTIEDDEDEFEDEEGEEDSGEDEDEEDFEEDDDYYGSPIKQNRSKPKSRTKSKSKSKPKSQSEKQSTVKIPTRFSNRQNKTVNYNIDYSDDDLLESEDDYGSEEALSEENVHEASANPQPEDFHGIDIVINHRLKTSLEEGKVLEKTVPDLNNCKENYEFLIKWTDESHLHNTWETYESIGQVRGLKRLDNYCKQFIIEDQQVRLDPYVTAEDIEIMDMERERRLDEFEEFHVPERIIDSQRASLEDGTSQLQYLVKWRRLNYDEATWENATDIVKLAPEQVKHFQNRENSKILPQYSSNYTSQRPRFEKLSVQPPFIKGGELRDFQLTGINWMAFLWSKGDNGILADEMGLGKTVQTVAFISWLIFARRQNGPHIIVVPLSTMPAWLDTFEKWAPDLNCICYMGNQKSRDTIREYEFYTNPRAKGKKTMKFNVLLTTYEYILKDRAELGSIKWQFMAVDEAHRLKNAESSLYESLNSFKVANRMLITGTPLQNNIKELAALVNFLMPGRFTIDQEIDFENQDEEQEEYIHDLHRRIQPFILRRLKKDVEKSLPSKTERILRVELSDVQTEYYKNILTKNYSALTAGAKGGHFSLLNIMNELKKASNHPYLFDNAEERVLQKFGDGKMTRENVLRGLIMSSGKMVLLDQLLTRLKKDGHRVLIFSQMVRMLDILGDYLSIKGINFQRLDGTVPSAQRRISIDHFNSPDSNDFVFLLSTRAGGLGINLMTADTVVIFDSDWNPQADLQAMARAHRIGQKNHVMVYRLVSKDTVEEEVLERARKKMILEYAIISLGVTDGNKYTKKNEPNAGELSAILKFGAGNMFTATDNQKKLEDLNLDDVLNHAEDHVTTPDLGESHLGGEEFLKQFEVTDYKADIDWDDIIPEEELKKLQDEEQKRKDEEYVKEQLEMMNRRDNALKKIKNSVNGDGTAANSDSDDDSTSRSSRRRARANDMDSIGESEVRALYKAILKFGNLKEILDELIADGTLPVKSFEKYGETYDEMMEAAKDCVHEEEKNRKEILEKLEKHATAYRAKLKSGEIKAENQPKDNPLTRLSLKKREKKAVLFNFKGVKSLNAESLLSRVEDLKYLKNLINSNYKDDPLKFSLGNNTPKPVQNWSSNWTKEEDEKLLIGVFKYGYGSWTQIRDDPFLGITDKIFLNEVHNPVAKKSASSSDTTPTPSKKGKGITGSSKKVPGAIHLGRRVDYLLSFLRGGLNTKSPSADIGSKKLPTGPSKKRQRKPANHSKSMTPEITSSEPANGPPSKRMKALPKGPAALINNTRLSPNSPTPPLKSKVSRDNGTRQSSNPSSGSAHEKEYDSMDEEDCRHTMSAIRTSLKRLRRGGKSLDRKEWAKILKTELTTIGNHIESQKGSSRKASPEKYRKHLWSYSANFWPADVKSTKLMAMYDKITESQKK

Sialic acid-binding Ig-like lectin 9 (Homo sapiens), sequence (Q9Y336 whole entry): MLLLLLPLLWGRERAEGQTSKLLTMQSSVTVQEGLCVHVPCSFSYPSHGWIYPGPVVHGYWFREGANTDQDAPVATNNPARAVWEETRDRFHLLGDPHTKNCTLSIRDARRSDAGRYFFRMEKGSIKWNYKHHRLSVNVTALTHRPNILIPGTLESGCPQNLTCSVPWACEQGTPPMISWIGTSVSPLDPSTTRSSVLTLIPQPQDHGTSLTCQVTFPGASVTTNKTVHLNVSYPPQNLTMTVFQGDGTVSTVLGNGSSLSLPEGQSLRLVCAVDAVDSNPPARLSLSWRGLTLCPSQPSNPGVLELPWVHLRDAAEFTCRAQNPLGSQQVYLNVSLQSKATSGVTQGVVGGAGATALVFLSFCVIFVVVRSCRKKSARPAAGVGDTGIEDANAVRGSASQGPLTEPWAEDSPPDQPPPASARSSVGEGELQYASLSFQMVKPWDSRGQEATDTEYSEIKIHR
Protein translocase subunit SecA (Escherichia coli (strain K12)), sequence (P10408 whole entry): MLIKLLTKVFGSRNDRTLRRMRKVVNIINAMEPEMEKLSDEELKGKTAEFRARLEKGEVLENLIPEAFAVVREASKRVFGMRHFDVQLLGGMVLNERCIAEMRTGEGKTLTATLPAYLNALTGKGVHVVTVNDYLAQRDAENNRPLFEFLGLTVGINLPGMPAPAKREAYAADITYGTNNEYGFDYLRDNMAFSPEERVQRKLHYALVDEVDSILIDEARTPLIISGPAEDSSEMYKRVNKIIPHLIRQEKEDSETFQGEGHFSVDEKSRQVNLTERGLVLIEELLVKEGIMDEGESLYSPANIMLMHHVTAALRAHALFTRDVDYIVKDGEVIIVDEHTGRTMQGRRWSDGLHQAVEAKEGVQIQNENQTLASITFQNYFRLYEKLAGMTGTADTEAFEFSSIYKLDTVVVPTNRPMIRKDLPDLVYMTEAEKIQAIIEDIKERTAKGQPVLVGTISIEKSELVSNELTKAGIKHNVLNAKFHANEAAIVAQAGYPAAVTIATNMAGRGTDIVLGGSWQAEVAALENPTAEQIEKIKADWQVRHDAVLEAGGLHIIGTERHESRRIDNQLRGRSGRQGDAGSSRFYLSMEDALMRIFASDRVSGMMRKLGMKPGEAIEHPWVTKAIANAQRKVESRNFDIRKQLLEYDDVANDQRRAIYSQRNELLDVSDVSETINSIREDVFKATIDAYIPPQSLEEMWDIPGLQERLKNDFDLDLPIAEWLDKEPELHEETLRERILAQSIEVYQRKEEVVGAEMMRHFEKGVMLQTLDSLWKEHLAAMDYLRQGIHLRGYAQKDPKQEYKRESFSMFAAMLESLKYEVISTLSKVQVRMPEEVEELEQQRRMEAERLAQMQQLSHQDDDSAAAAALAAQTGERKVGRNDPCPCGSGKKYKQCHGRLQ

SMILES	Percent Effect [1] [%]	Percent Effect [2] [%]	Percent Effect [3] [%]	Percent Effect [4] [%]	Percent Effect [5] [%]	Percent Effect [6] [%]	Percent Effect [7] [%]	Percent Effect [8] [%]	Percent Effect [9] [%]	Percent Effect [10] [%]	Percent Effect [11] [%]
CSCC(=O)N1CCC2(CC1)c1ccccc1CC2O (stereo unspecified)	-1.39	18.2	10.7	2.45	2.26	-4.14	18.5	5.92	5.38	11.1	-3.92
Cn1cc(C2CCCN2C(=O)Cc2n[nH]c3ccccc23)cn1 (stereo unspecified)	-3.26	22.8	4.87	-9.88	6.33	0.76	13	7.84	6.4	21.5	-11.7
c1ccc(C[C@H]2CN(Cc3nccs3)CC[C@H]2OCC2CC2)cc1	-4.65	2.67	3.57	3.38	-0.591	-2.56	4.32	21.5	3.19	11.5	-3.05
O=C(NCCN1CCOCC1)c1ccc(-n2ccc3ccccc32)s1	-2.64	10.4	4.76	-1.07	1.08	-3.23	8.01	28.5	3.17	11.5	-7.3
Cc1cc(C2CCCN(CCc3ccccn3)C2)n[nH]1 (stereo unspecified)	-4.83	2.53	-4	3.7	9.73	1.14	-1.23	-3.32	-7.39	11.4	-2.02
CSC(C)(C)CNC(=O)NC1CCSCC1	-4.83	13.3	-5.19	18.2	8.47	5.73	6.63	4.48	0.546	11.1	-6.59
O=C(NCc1cc[nH]n1)NCC(c1ccccc1Cl)N1CCCC1 (stereo unspecified)	-5.47	5.41	-5.47	2.23	-2.25	4.22	13.1	-4.64	5.38	13.6	-1.7
O=C1CC2(CCN(CC3CCOC3)CC2)CN1Cc1cc(F)cc(F)c1 (stereo unspecified)	-5.41	12.5	-5.76	26.3	4.37	16.3	9.65	-12.9	2.1	10.3	-4.1
CCn1ccnc1CN1CCN(C(C)C(=O)N2CCC(C)CC2)CC1 (stereo unspecified)	-2.02	2.7	-8.85	9.21	2.88	-3.14	15.4	11	3.96	11	-4.46
N#Cc1cn(C2CC2)c(=O)n(CC(O)c2ccc(OC(F)F)cc2)c1=O (stereo unspecified)	-5.26	15.8	-4.7	7.1	6.01	0	11.2	3.44	0.49	17.1	-12.4
Cc1nn(C)c(Cl)c1C1CCCN1C(=O)c1cc[nH]n1 (stereo unspecified)	-1.54	2.7	-1.34	13.1	2.74	-2	8.83	-3.1	2.46	11.1	-9.56
O=C([C@@H]1CC[C@@H]2[C@@H](CCN2Cc2ccoc2)O1)N1CCCC1	-5.35	13.5	-5.44	27.1	0.684	4.71	17.9	-10.1	7.53	13.6	-3.6
CC(C)Oc1ncccc1CNC(=O)N1CCC1c1ccccc1 (stereo unspecified)	-7.94	13.2	-8.45	2.16	11.3	-0.766	9.69	23.3	7.35	17.1	-12
COc1cccc(C2CCCN2C(=O)c2cc3c([nH]c2=O)CCC3)c1 (stereo unspecified)	-1.17	5.41	0.0672	-4.05	1.17	25	16	5.64	7.92	6.1	-6.8
CC(=O)N1CCC(C(=O)c2cc(C)cnc2N)CC1	-3.36	10.7	3.67	3.51	3.15	3.03	7.67	17.4	4.25	11.5	-4.18
O=C(c1cc(F)ccc1F)C1CCN(C(=O)c2cccnc2O)CC1	-5.29	7.79	3.43	13.6	2.06	0.21	3.8	-28.1	1.91	9.41	-12.7
